The supplement of paper PMC6555819

Each sequence was assayed on PPARa:RXRa (NR concentration 270 nM, RXRa partner concentration 90 nM) (assay: PBM binding z-score (relative to random genomic background probes); higher = stronger binding; sequences stand for … in GC…GCGATTGACAGCGTAGAATGAAGG).
Method in brief: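 Probes were double-stranded and carried 34-nt variable regions with direct-repeat seeds, single-nucleotide variants, half-site ablations and random human genomic background sequences, printed on custom Agilent 4×180K protein-binding microarrays. Arrays were incubated 1 h with ligand-free nuclear receptor dimers in PBS pH 7.4, 2% milk, 0.02% Triton X-100, 1 mM DTT, 0.2 mg/mL BSA and 0.4 mg/ml salmon testes DNA. Antibodies against each partner (one per run) detected binding, and scanned fluorescence was regression-normalized. Binding z-scores use the random background probes as reference.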

Sequence | PBM binding z-score
CTATGTAGGTTAAGGGGGTCATTCAGTTTGAAAG | 6.31
CCGAGTAGGTTACGAGGGGGCATGCAGTGCGAAT | 3.35
TCGAGCAGGTTACGGGGGCATTCAGGGATGAAGA | 4.14
CTATGTAGGTTAAGGGGGCCATTCAGTTTGAAAG | 4.65
TCGGGTAGGTTACGGGGGCATTCAGGGATGAAGA | 4.69
CTATGTAGGTTAAGGGGGTCTTTCAGTTTGAAAG | 4.64
CTGTGTAGGTTAAGGGGGTCATTCAGTTTGAAAG | 5.67
CTATGTAGATTAAGGGGGTCATTCAGTTTGAAAG | 5.52
CCGAGTAGGTTACGAGGGGGTATTCAGTGCGAAT | 2.87
TCGAGTAGGTTAAGGGGGCATTCAGGGATGAAGA | 3.99
CCGATTAGGTTACGAGGGGGCATTCAGTGCGAAT | 3.29
CTATGTAGGTTAAGCGGGTCATTCAGTTTGAAAG | 4.84
CTATGTAGGTTAAGGGGGTCATGCAGTTTGAAAG | 6.35
CTATGTAGGTTAAGGGGGGCATTCAGTTTGAAAG | 4.85
CTATGTAGGTTAAAGGGGTCATTCAGTTTGAAAG | 6.43
CCGAGTAGGTCACGAGGGGGCATTCAGTGCGAAT | 5.66
TCGAGTAGGTTATGGGGGCATTCAGGGATGAAGA | 3.71
CTGAGTAGGTTACGAGGGGGCATTCAGTGCGAAT | 3.73
TCGAGTAGGTTACGGGGGCATTCCGGGATGAAGA | 4.29
CCGAGTAGGTTAAGAGGGGGCATTCAGTGCGAAT | 3.21
TCGAGTACGTTACGGGGGCATTCAGGGATGAAGA | 2.44
CTATGTAGGTAAAGGGGGTCATTCAGTTTGAAAG | 5.92
